The values that follow come from PubChem BioAssay AID463173 (ICCB-Longwood Screening Facility, Harvard Medical School, 2010).

The whole screen tested about 52,000 compounds, of which about 4,300 (8.3%) were called active. Shown is part of a subset that was picked to be rich in actives. Values without a mark were called inactive. Rule as the data show it: active = survival mostly below about 52% (no sharp cut-off); inactive = mostly above about 56%.

The subject of the assay is DeltatarO mutant. Description: growth inhibition of S. aureus wild type versus tarO mutant, primary screen, teichoic acid synthesis inhibitors, RN4220, OD600 (AID 463173). The following applies: OD600, 18 h, hits give low values, screened at 18.75 µg/mL (by protocol).
Regarding `COc1ccc(-c2nc(C)c(CCNC(=O)c3cc(OC)c(OC)c(OC)c3)s2)cc1OC`, the survival is 64%.

As for `CCOc1ccc(-c2csc(/C(C#N)=C/c3ccc(Br)cc3)n2)cc1`, the survival was 55%. Consider `Clc1ccccc1CNc1ncnc2c1nc1n2CCCC1`, for which the survival is 97%. Consider `COC(=O)c1ccc(NC(=O)CC2C(=O)N(c3ccc(Cl)cc3)C(=O)N2Cc2ccco2)cc1` (stereo not given), for which the survival is 37% (active). As for `CCCOc1ccc(Nc2nc(SC)ncc2C(=O)OCC)cc1`, the survival is 65%. With `CCC(=O)Nc1ccc(NC(=O)c2ccc(F)cc2)nc1` the figure was 85%; with `Cc1ccc(NC(=O)c2nc(S(C)(=O)=O)ncc2N(Cc2ccco2)Cc2cccs2)c(C)c1`, 38% (active). With `COc1ccc(-c2onc(C)c2C)cc1S(=O)(=O)N1CCN(c2ccc(Cl)cc2)CC1` the figure was 64%; with `O=C1COc2ccc(-c3cc(-c4ccc(F)cc4)c4c(n3)-c3cc(Cl)ccc3OC4)cc2N1`, 88%; with `CCN(c1ccccc1)S(=O)(=O)c1ccc(NC(=O)c2cc(=O)c3ccc(C)c(C)c3o2)cc1`, 64%. Take `COc1ccc(/C=C/C(=O)Nc2ccc(Cl)c(Cl)c2)cc1OC`: the survival is 18% (active). For `CCCCc1nn2c(=O)cc(COC(=O)c3cccc(Cl)c3)nc2s1` the value was 67%.

For `Cc1cc(C)c(Cn2c(C3CC(=O)N(c4ccc(F)cc4)C3)nc3ccccc32)c(C)c1` (stereo not given), the survival is 91%. On to `Cc1ccc(CNC(=O)CN(c2ccc(C(C)C)cc2)S(=O)(=O)c2c(C)n[nH]c2C)cc1`, for which the survival was 43% (active).

On to `COc1cccc(-c2cc(C(=O)Nc3c(C)nn(Cc4ccccc4Cl)c3C)no2)c1`, for which the survival was 34% (active). Regarding `COc1cccc(CNC(=O)Cn2c(=O)n3nc(-c4cccc(C)c4)nc3c3ccccc32)c1`, the survival is 93%. Regarding `S=c1oc(-c2ccccc2)nn1CNc1ccccc1`, the survival is 83%. For `CCCc1cc(N2CCN(c3ccc(OC)cc3)CC2)n2cnnc2n1` the value was 71%. For `COc1ccc(S(=O)(=O)N(CCc2ccccc2)CC(=O)Nc2cc(C)ccc2C)cc1` the value was 48%. Turning to `COC(=O)CNC(=O)N1CCN(S(=O)(=O)c2ccc3c(ccn3C)c2)CC1`, the survival is 87%.

On to `COc1ccc(-c2nc3ccccc3o2)cc1NC(=O)CSc1ccc(Cl)cc1`, for which the survival was 72%.

As to `Cc1cccn2c(=O)cc(COc3ccc(NC(=O)COc4ccc(F)cc4)cc3)nc12`, the survival was 89%.

On to `CCC1CN(C(=O)N2CCC(C(=O)Nc3ccccc3F)CC2)c2ccccc2O1` (stereo not given), for which the survival is 74%. With `CCOC(=O)c1c(NC(=O)c2cc(=O)c3cc(C)cc(C)c3o2)sc(C)c1C` the figure was 48% (active); with `CN1C(C(=O)c2ccccc2)=C(OC(=O)c2ccc(Br)cc2)c2ccccc2S1(=O)=O`, 123%. With `COc1ccc(NC(=O)CSc2nc3ccccc3nc2N2CCOCC2)c(OC)c1` the figure was 76%.

On to `COc1ccc(CCNC(=O)CCc2cn(Cc3ccc(C)cc3)c3ccccc23)c(OC)c1OC`, for which the survival is 52%. As to `COc1cccc(NC(=O)N(Cc2nc3ccccc3c(=O)[nH]2)C2CCCCC2)c1`, the survival was 83%. For the compound `COc1ccccc1C(=O)Nc1cccc(OCc2cc(=O)n3c(C)csc3n2)c1`, the survival is 44% (active).

Take `COc1ccc(-c2cc(C)no2)cc1S(=O)(=O)N1CCOc2ccccc21`: the survival was 73%. For `O=C(C1CC1)N1CCc2cc(Br)cc(S(=O)(=O)N3CCN(c4cccc(Cl)c4)CC3)c21` the value was 62%; for `Nc1ncc(Cc2ccccc2)s1`, 75%.

Turning to `CCOc1ccc(C(C(=O)NC2CCCC2)N(Cc2ccco2)C(=O)Cn2nnc3ccccc32)cc1OC` (stereo not given), the survival is 110%.

Regarding `COc1ccccc1CCNC(=O)Cc1c(C)c2cc3c(C)coc3cc2oc1=O`, the survival is 68%. Regarding `COc1cc([C@@H]2Nc3c(F)cccc3[C@@H]3C=CC[C@@H]32)cc(Br)c1OC`, the survival is 55%. For the compound `CC1=C(C(=O)OC2CCCCCC2)C(c2ccc(Cl)cc2Cl)CC(=O)N1` (stereo not given), the survival is 81%.

As to `CCN(CC)C(=O)c1c(NC(=O)c2ccccc2F)sc2c1CCC(C(C)(C)C)C2` (stereo not given), the survival is -8% (active).

For `O=C1C(c2ccc(F)cc2)N(Cc2ccccc2Cl)C(=O)CN1C1CCCCC1` (stereo not given), the survival was 81%. As for `CCN(CC)C(=O)C1CCN(Cc2ccccc2F)CC1`, the survival was 99%. With `CCCCOC(=O)c1c(C)oc2ccc(NS(=O)(=O)c3ccc(F)cc3C)cc12` the figure was 10% (active); with `COc1ccccc1NC(=O)C1CCN(c2cnccn2)CC1`, 54% (active); with `Fc1ccc(-c2noc3ncnc(NCC4CCN(Cc5ccc(Cl)cc5)CC4)c23)cc1`, 72%. In the case of `Cc1ccc(NC(=O)N2CC3CCCN3c3ccccc32)cc1Cl` (stereo not given), the survival is 62%. Regarding `COc1ccc(C2=Nc3ccc(OC(F)(F)F)cc3NC(c3cccnc3)=N2)cc1`, the survival is 67%.

For the compound `COc1ccc(-n2nnnc2SCC(=O)NCCc2ccccc2)cc1`, the survival is 53%.

Consider `Cc1ccc(-c2noc(CNC(C)C)n2)cc1`, for which the survival was 77%.

Consider `O=C(Nc1cc(Cl)ccc1O)c1nc2ncccn2n1`, for which the survival is 74%. For `Cc1ccc2nc(-c3ccc(O)cc3)c(Nc3ccc(Cl)cc3)n2c1` the value was 59%; for `OCC#CCSc1nc2ccccc2s1`, 71%; for `O=c1oc2ccccc2cc1-c1nc(-c2cccc(Cl)c2)cs1`, 102%. With `Cc1cn(S(=O)(=O)c2ccc(F)c(Cl)c2)cn1`, the survival is 91%. On to `Cc1cc(N2CCN(C)CC2)nc2ccc(NC(=O)Nc3cccc(Cl)c3)cc12`, for which the survival is 70%. For `CCN(Cc1ccccc1)C(=O)CCc1c(C)nc2c(c(C)nn2-c2ccc(C)c(C)c2)c1C` the value was 95%.

With `CCN(CC)CCNC(=O)c1sc2nc(C)cc(C)c2c1-n1cccc1`, the survival is 86%. Turning to `CCCCn1c(COc2cccc(OC)c2)nc2ccccc21`, the survival is 57%. With `CCC1CN(C(=O)NCc2ccc(C)cc2)c2cc(Cl)ccc2O1` (stereo not given) the figure was 93%; with `Cc1ccc([N+](=O)[O-])c(Oc2ncnc3c2oc2ccccc23)c1`, 101%; with `Oc1ccc(-c2cccc(-c3ccc(O)cc3)c2)cc1`, 27% (active). For `C/C(=N\NC(=O)c1ccco1)c1ccc(C)o1` the value was 80%; for `OC(CC#CCN1CCOCC1)(c1ccccc1)c1ccccc1`, 83%; for `CC(=O)c1cccc(NC(=O)c2nc(-c3ccccc3)n(-c3cccc(C)c3)n2)c1`, 64%. In the case of `Cc1cc(C)c2c(=O)cc(C(=O)Nc3sc4c(c3C(=O)NCc3cccnc3)CCCC4)oc2c1`, the survival was 68%. With `Cc1ccc2c(c1)c(=O)c1ccccc1n2CCCC(=O)Nc1ccc(Cl)cc1C` the figure was 45% (active); with `CCOC(=O)c1cnc2ccc(C)cc2c1NCCc1ccc(OC)c(OC)c1`, 136%. With `CCOc1ccc(NC(=O)CCc2c(C)nc3c4c(C)cc(C)nc4nn3c2C)cc1` the figure was 125%.
